# This is a sample that favours compounds with a hit; in the whole collection about 2.9% have one here.
# MEKK2 mut-MEK5: signal of MEK5 binding to mutant human MEKK2 PB1 domain; bead flow cytometry, Alexa488-MEK5 binding to MEKK2 mutant; percent response, % at 10 µM; actives 0.35% (n = 290,000); AID 1530; in the data active = percent response above about 24%, passing the limit was not always enough
# FID counter: counter-screen for HCV NS3 helicase inhibitors: DNA intercalator displacement; DNA fluorescent intercalator displacement, fluorescence; inhibition, % at 7.9 µM; actives 0.17% (n = 290,000); AID 1845; in the data active = inhibition above about 37%;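 also: 0% = vehicle and 100% = reference compound; higher means more ethidium bromide displaced from hairpin DNA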
# MEKK2 WT-MEK5: raises or lowers MEK5 binding to wildtype human MEKK2 PB1 domain. AID 1531. bead flow cytometry, Alexa488-MEK5 binding to MEKK2 WT; actives lie on both sides. actives 1.1% (n = 290,000). Q9Y2U5. binding response (% of control), % at 10 µM; in the data active = binding response below about 67% or above about 130%
# dFosB act: mouse delta FosB homodimer activation; P13346; purified delta FosB, TAMRA-CDK5 oligo fluorescence polarization; percent of positive-control signal above neutral wells; activation, % at 25 µM; actives 0.99% (n = 340,000); AID 493131;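 active = mean activation above about 17%, with every replicate also reaching it, limit read from the data, passing the limit was not always enough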
# Target sequence (P13346 whole entry, looked up): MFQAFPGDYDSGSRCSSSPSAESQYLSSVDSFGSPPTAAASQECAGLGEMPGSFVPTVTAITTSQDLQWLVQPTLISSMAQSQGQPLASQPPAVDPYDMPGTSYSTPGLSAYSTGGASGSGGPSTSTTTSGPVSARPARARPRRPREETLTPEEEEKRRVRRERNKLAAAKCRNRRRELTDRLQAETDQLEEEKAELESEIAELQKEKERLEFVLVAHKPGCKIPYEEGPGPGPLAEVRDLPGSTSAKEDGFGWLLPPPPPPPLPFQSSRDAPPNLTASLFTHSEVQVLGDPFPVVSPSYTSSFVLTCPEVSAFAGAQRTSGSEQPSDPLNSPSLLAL
# MEKK3 PB1 HTS: MEKK3-MEK5 PB1 interaction, increase or decrease. AID 1529. binding response (% of control), % at 10 µM. bead-based flow cytometry, Alexa488-MEK5 binding to MEKK3; actives lie on both sides; 0 = blocked by unlabeled MEK5, 100 = vehicle. actives 1.4% (n = 290,000);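 active = binding response more than 3 SD above or below the average of its plate-row segment, actives on both sides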;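 also: Alexa488 bead fluorescence after subtracting the streptavidin-only scavenger bead signal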
# MEKK2wt confirm: raises or lowers MEK5 binding to wildtype human MEKK2, retest; actives 2.4% (n = 5,900); shares compounds with MEKK3 PB1 HTS; binding response (% of control), % at 10 µM; bead flow cytometry, Alexa488-MEK5 binding to MEKK2 WT; actives lie on both sides; in the data active = binding response below about 16% or above about 210%; inactive = in between
# MEKK2mut confirm: signal of MEK5 binding to mutant human MEKK2, retest. percent response, % at 10 µM. bead flow cytometry, Alexa488-MEK5 binding to MEKK2 mutant. shares compounds with MEKK3 PB1 HTS. actives 2% (n = 5,900). AID 1893; in the data active = percent response mostly above about 71%, no sharp cut-off; inactive = mostly below about 38%;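 also: higher means compound restores mutant binding toward wildtype level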
# MEKK3-MEK5 inh: confirmation of inhibitors of MEK5 binding to human MEKK3. binding response (% of control), % at 10 µM. shares compounds with MEKK3 PB1 HTS. actives 1.8% (n = 5,900). bead flow cytometry, Alexa488-MEK5 binding to MEKK3; hits give low values;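 active = binding response below 72% of control, or above a set upper limit, though filed actives all read lower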;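 also: 100% = DMSO only wells and 0% = binding blocked by excess unlabeled MEK5; lower values mean stronger disruption of MEK5 binding to MEKK3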
# * hit, by the source's call; ? = inconclusive; . = no result shown; [ ] = another dose, or the depositor's remark.
SMILES,MEKK2 mut-MEK5,FID counter,MEKK2 WT-MEK5,dFosB act,MEKK3 PB1 HTS,MEKK2wt confirm,MEKK2mut confirm,MEKK3-MEK5 inh
COc1ccc(OC)c(NC(=O)c2cc(-c3cc(Cl)ccc3O)n[nH]2)c1,8.0,0.4,130.0,?,145.0*,93.0,-3.0,98.0
O=C(NC(=S)N1CCOCC1)C12CCC3CC(CC(C3)C1)C2,2.0,-2.2,99.0,2.0,134.0*,96.0,-4.0,100.0
NC(=O)c1cc([N+](=O)[O-])ccc1NCC1CCCCC1,.,.,.,1.9,.,.,.,.
COC(=O)/C=C/CC(C)OS(N)(=O)=O (stereo unspecified),7.0,-5.3,152.0*,7.0,98.0,96.0,-7.0,90.0
O=C(NCc1cn(-c2ccccc2)nc1-c1ccccc1)c1ccc([N+](=O)[O-])cc1,2.0,2.6,122.0,-3.6,131.0*,99.0,-2.0,95.0
CCCCN(CC)CCCNC(=O)c1cc2c(-c3ccc(OC)c(OC)c3)nn(C)c2s1,23.0,29.0,135.0*,37.4*,108.0,107.0,13.0,102.0
CCCOc1ccc(C2=NNC(=O)CC2)cc1,-1.0,-6.9,99.0,6.4,68.0*[inhibitor],96.0,-9.0,98.0
Cc1cc(OCc2cc(C(=O)NCCN3CCCCC3CO)no2)cc(C)c1Cl (stereo unspecified),19.0,17.1,136.0*,7.2,106.0,133.0,18.0,106.0
CCCc1ccc(C#N)c(SC2CC(=O)N(c3ccc(OC)cc3)C2=O)n1 (stereo unspecified),-9.0,-27.8,94.0,-7.6,98.0,.,.,.
CCc1ccc(CCN2C(=O)c3ccccc3C2=O)nc1,-31.0,-9.9,75.0,-0.2,75.0*[inhibitor],97.0,-4.0,101.0
Cc1cc(C(=O)Nc2ccc(C#N)cc2)on1,-49.0,-1.9,8.0*[inhibitor],2.5,4.0*[inhibitor],95.0,-2.0,99.0
Cc1ccc(OCC(=O)OCC(=O)c2ccccc2)cc1C,7.0,-22.4,105.0,-9.7,107.0,.,.,.
O=C(Nc1ccc2c(c1)nc1n2CCN(Cc2ccccc2)C1)c1cccs1,1.0,-11.2,3.0*[inhibitor],14.0,100.0,100.0,-3.0,103.0
O=C(CSCCO)Nc1cccc2ccccc12,4.0,0.6,104.0,-6.2,108.0,.,.,.
O=[N+]([O-])c1ccccc1NCCNS(=O)(=O)c1ccc(Cl)cc1,1.0,-4.4,101.0,1.4,105.0,.,.,.
CCC/C(C#CCCN1C(=O)c2ccccc2C1=O)=C1/c2ccccc2C(=O)N1c1ccccc1,.,.,.,-5.6,.,.,.,.
CC1CN(S(=O)(=O)c2cc(C(=O)NCCC3=CCCCC3)ccc2Cl)CC(C)O1 (stereo unspecified),.,.,.,-2.5,.,.,.,.
COc1ccc2c3c([nH]c2c1)C(C)N(CCC(=O)NN)CC3 (stereo unspecified),16.0,2.0,140.0*,-4.0,107.0,146.0,27.0,107.0
Cc1cccc(NC(=O)CN2C(=O)N/C(=C/c3ccc(C)o3)C2=O)c1,1.0,-16.6,105.0,-7.8,129.0*,103.0,4.0,99.0
N#CC1(C#N)C(c2ccccc2)OC23CCCCCC2C1(C#N)C(=N)O3 (stereo unspecified),10.0,-0.3,113.0,-3.7,102.0,.,.,.
